Assay results from ChEMBL document CHEMBL4888484, “Replenishing the malaria drug discovery pipeline: Screening and hit evaluation of the MMV Hit Generation Library 1 (HGL1) against asexual blood stage Plasmodium falciparum ,using a nano luciferase reporter read-out” (2022).
Out of some 4,800 compounds screened, about 410 (8.5%) showed an effect of 50% or more. The full list was thinned out, with strong results kept by preference.

The molecules below were run on Plasmodium falciparum (assay: Confirmatory screen in NF54 pLDH assay, in single point, at 2uM, 72h). Conditions: timepoint 72 hour.
Type: functional, Erythrocyte

First: O=C(CCS(=O)(=O)c1ccc2ccccc2c1)Nc1ncn(Cc2c(F)cccc2Cl)n1
Second: CCc1c(C)nn(S(=O)(=O)c2ccc3ccccc3c2)c1O
The “% Inhibition” value of the first is higher: 4% for the first, -3% for the second.

Going from `Cc1ccc(CNC2CCN(C)CC2)c(OCc2ccco2)c1` to `CCN1c2cc(C)ccc2-n2cccc2C12CCNCC2`, the “% Inhibition” value falls from 3% to -7%.

Compared with `O=C(NCCOc1cccc(F)c1)c1cccnc1NC1CCCC1`, `CCCc1ccc(OCCNC(=O)C2CCCC2)cc1` is higher in “% Inhibition” value: 1% for the first, 3% for the second.

First: O=C(Nc1ccccc1-n1ccnc1)c1cnccn1
Second: O=C(Nc1ccc(Cn2ccnc2)cc1)c1cc2ccccc2cc1OC(F)F
The “% Inhibition” value of the first is higher: -7% for the first, -12% for the second.

First: Cc1cccc(N2CCN(C(=O)CCC3=Nc4cc(C(F)(F)F)ccc4S(=O)(=O)N3)CC2)c1C
Second: O=C(c1cc2nc(-c3ccc(Cl)c(Cl)c3)cc(C(F)(F)F)n2n1)N1CCN(c2ccccc2)CC1
The “% Inhibition” value of the first is higher: 12% for the first, -7% for the second.

Compared with `COc1ccc(OC)c(CCNC(=O)Cn2ccc3cc(S(=O)(=O)N4CCCC4)ccc32)c1`, `COc1cccc(S(=O)(=O)N2CCC(OCCOCc3ccccc3)CC2)c1` is lower in “% Inhibition” value: 11% for the first, 10% for the second.

Compared with `COc1ccc(CNC(=O)c2ccc(N3C(=O)[C@@H]4Cc5c([nH]c6ccccc56)C(c5cccc(OC)c5)N4C3=O)cc2)cc1` (some centres undefined), `CCOc1ccc(C2c3[nH]c4ccccc4c3C[C@H]3C(=O)N(C4CCN(Cc5ccccc5)CC4)CC(=O)N23)cc1OC` (some centres undefined) is higher in “% Inhibition” value: 32% for the first, 79% for the second.

Compared with `COc1ccccc1C1c2[nH]c3ccccc3c2C[C@H]2C(=O)N(CC(O)c3ccccc3)CC(=O)N12` (some centres undefined), `O[C@@H](Cc1ccc2ccccc2n1)c1ccccc1` is lower in “% Inhibition” value: 12% for the first, -3% for the second.

First: COc1ccc(C(C)(C)C(=O)N(C)Cc2cn(C)nc2C(C)C)cc1
Second: CCc1cc(C(=O)N2CCCCC2)c2c(C)nn(-c3ccc(OC)cc3)c2n1
The “% Inhibition” value of the first is higher: 13% for the first, 10% for the second.

First: COc1nc(NC2CCS(=O)(=O)CC2)ncc1F
Second: CCOC(=O)c1cn(CC)c2cc(NC3CCCCC3)c(F)cc2c1=O
The “% Inhibition” value of the first is higher: 77% for the first, 69% for the second.

Compared with `CC1(C)C(NCC(O)COc2ccc(F)c(F)c2)[C@@H]2CCC[C@@H]21` (some centres undefined), `CCOC(=O)CNc1ccc(F)c(Cl)c1` is lower in “% Inhibition” value: 75% for the first, -3% for the second.

Compared with `Cc1cccc2sc(N3CCC[C@H](CNS(N)(=O)=O)C3)nc12`, `Cc1ccc(-c2noc(CCC(=O)NC[C@H]3CCCO3)n2)c(=O)n1C(C)C` is lower in “% Inhibition” value: 9% for the first, 0% for the second.

Going from `Cc1nc(N2CCC(c3nc(-c4ccccc4)no3)CC2)c2c(C)noc2n1` to `Cc1sc2nc(-c3ccccn3)nc(NCC(=O)N3CCC(O)CC3)c2c1-c1ccccc1`, the “% Inhibition” value rises from 9% to 23%.

Going from `CCn1nccc1CN(C)C(=O)c1cc(S(=O)(=O)N(C)C)c(Cl)cc1Cl` to `CCn1nc(-n2cnnc2)c(NS(=O)(=O)c2ccc(Br)cc2C)c1C`, the “% Inhibition” value rises from -10% to 12%.

Compared with `COc1cccc(-c2nc(C)c(C(=O)Nc3nc(C(C)C)n[nH]3)s2)c1`, `Cc1ccc(-c2cc(C(=O)Nc3nnc(C(C)C)s3)no2)cc1F` is higher in “% Inhibition” value: 10% for the first, 16% for the second.

Compared with `O=C(NC1CCCCC1)c1nn(-c2ccccc2)c(=O)c2ccccc12`, `CN1CCCN(c2ccc(NC(=O)c3nn(-c4ccccc4)c(=O)c4ccccc34)cc2F)CC1` is higher in “% Inhibition” value: -12% for the first, 68% for the second.

Compared with `O=C(Nc1ccc(N2CCCC2)c(F)c1)C(=O)Nc1ccon1`, `O=C(Nc1ccccc1)C(=O)Nc1ccc2ncc(Cl)n2c1` is higher in “% Inhibition” value: -13% for the first, 7% for the second.

Compared with `Cc1ccc(S(=O)(=O)N(CC(=O)N[C@@H](C)c2ccccc2)c2cccc(Br)c2)cc1`, `O=C(c1cccc(COc2ccc(Br)cc2)c1)N1CCN(Cc2ccccc2)CC1` is lower in “% Inhibition” value: 11% for the first, -14% for the second.

Compared with `CCc1ccc(-c2cc3c(=O)n(CC(=O)N4CC(C)CC(C)C4)ncn3n2)cc1` (centres undefined), `CCN1CCN(c2nc3ncn(CC(=O)NCCCc4ccccc4)c(=O)c3s2)CC1` is lower in “% Inhibition” value: 11% for the first, -2% for the second.

First: Cc1cc(NCCc2nccn2C)ncn1
Second: CC[C@H](C)NC(=O)c1cn(-c2cccc(C)n2)cn1
The “% Inhibition” value of the first is lower: -4% for the first, 13% for the second.

Going from `Cc1ncsc1COC(=O)c1ccnc(N(C)C)c1` to `Cc1cccc2ncnc(N(C)[C@@H](C)Cc3ccc(O)cc3)c12`, the “% Inhibition” value rises from 10% to 84%.

Compared with `C[C@H]1CCC[C@@H](NCCc2ccccc2)CCC/C=C/c2cc(O)cc(O)c2C(=O)O1`, `CN(Cc1ccccc1)C(=O)C[C@H]1CCN(C(=O)NC2CCCC2)C1` is lower in “% Inhibition” value: 72% for the first, 2% for the second.

First: Cc1cccc(NC(=O)c2cc(Cl)c[nH]2)n1
Second: Cc1cc2[nH]ncc2cc1NC(=O)c1ccco1
The “% Inhibition” value of the first is lower: 6% for the first, 9% for the second.

Compared with `COc1ccccc1C1CC1c1nc(CC(=O)NC2CCCC2)no1` (centres undefined), `CN(CCNC(=O)CCc1cn(-c2ccccc2)nc1-c1ccc2c(c1)OCO2)C1CCCCC1` is higher in “% Inhibition” value: -5% for the first, 49% for the second.

`Nc1ccc(Cc2nnc3n2CCC3)cc1` and `O=C1CCC[C@H](O)N1Cc1ccc(F)cc1` are the same in “% Inhibition” value: 8% for the first, 8% for the second.

First: O=C(N[C@@H](CN1CCCC1)c1ccccc1)N1CCC(c2ccn[nH]2)CC1
Second: CC(NC(=O)C1CCC1)C(=O)Nc1ccn(C(C)c2ccccc2)n1 (centres undefined)
The “% Inhibition” value of the first is higher: 43% for the first, -6% for the second.

Compared with `CN(C)CCCNCc1ccccc1F`, `Clc1cccc(CNCCCNc2ccncc2)c1Cl` is higher in “% Inhibition” value: 10% for the first, 95% for the second.

Going from `OCCNCc1c(Cl)cccc1Cl` to `CC(C)[C@H](NC(=O)c1ccc(Cl)cc1Cl)C(=O)O`, the “% Inhibition” value falls from 4% to -5%.

Compared with `c1ccc2c[n+](Cc3ccc4ccccc4n3)ccc2c1`, `Cc1ccc[n+](Cc2ccc3ccccc3n2)c1` is higher in “% Inhibition” value: 47% for the first, 53% for the second.

First: CC(=O)Nc1cccc(NC(=O)Cn2c(=O)n(CCc3cccs3)c(=O)c3ccccc32)c1
Second: Cc1cccc(C)c1Oc1ccccc1NC(=O)CCc1nnc[nH]1
The “% Inhibition” value of the first is higher: 10% for the first, 4% for the second.

Going from `CCOC(=O)c1ncn(C2CCCCC2)c1N` to `CCOC(=O)COc1cc(N)c(F)cc1Cl`, the “% Inhibition” value falls from 10% to -9%.

Going from `CCOC(=O)c1cc(NC(=O)C(C)(C)NC(=O)OC(C)(C)C)c(F)cc1C` to `CC(C)(C)NC(=O)CNC(=O)c1cccc(F)c1`, the “% Inhibition” value falls from 8% to -8%.

Compared with `CC[C@H]1C[C@@H]1CNC(=O)c1cccc(NC(=O)c2ccco2)c1`, `O=C(Nc1nc2cccc(Cl)c2o1)c1cccc(F)c1` is higher in “% Inhibition” value: -2% for the first, 92% for the second.

Going from `COC(C)(C)c1nc(Cn2cnc3ccccc32)no1` to `Cc1nc(Cn2nnc(NC(=O)c3cccc(F)c3)c2C)no1`, the “% Inhibition” value rises from 6% to 8%.

Going from `CCOC(=O)CCn1cc(F)c(=O)[nH]c1=O` to `CCCCn1c(N)c(N(Cc2ccccc2OC)C(=O)c2ccoc2C)c(=O)[nH]c1=O`, the “% Inhibition” value falls from 66% to -22%.

Compared with `COCCCNC(=O)c1cncc(Br)c1`, `CC(C)CN1C(=O)CC[C@@H](C(=O)NCCCN2CCOCC2)[C@@H]1c1cccnc1` is lower in “% Inhibition” value: -2% for the first, -17% for the second.

First: NC(=O)c1cc(Cl)c(Cl)c(Cl)c1
Second: O=C(CNc1cc(F)c(F)cc1F)NC(=O)NCC(F)(F)F
The “% Inhibition” value of the first is lower: -22% for the first, -5% for the second.

Going from `CCc1ccc([C@H]2NCCc3[nH]cnc32)nc1` to `CCc1ccc(CN2CCC[C@H](c3ncc[nH]3)C2)nc1`, the “% Inhibition” value rises from 24% to 52%.

Compared with `CC(C)n1ccc(CN2CCC[C@H](c3cc(C(F)(F)F)[nH]n3)C2)n1`, `O=C(NCCN1CCCC1)c1cc2n(n1)CCN(Cc1cccc(F)c1)C2=O` is lower in “% Inhibition” value: 1% for the first, -27% for the second.

Compared with `O=C(c1cccc(C(=O)N2CCN(C(c3ccccc3)c3ccccc3)CC2)c1)N1CCN(C(c2ccccc2)c2ccccc2)CC1`, `c1ccc(C(c2ccccc2)N2CCN(c3nn4cnnc4c4ccccc34)CC2)cc1` is higher in “% Inhibition” value: 26% for the first, 65% for the second.

Compared with `COC(=O)[C@](Nc1ccc(Oc2ccccc2)cc1)(c1cc(C)c(O)c(C)c1)C(F)(F)F`, `Cc1ccc(Nc2c(C(=O)NCc3ccc(F)cc3)cnc3c2c(C)nn3C)cc1` is lower in “% Inhibition” value: 7% for the first, -5% for the second.

Going from `N#Cc1nc2c(C#N)c(N)n(CCc3ccccc3)c2nc1C#N` to `Nc1nc2c(s1)CN(CCc1ccccc1)CC2`, the “% Inhibition” value falls from 92% to 41%.

Compared with `N#Cc1c(-c2ccccc2)cc(-c2ccccc2)nc1S(=O)(=O)Cc1ccccc1`, `N#CC1(c2ccccc2)c2ccccc2C(=O)c2ccccc21` is lower in “% Inhibition” value: 43% for the first, -4% for the second.

`O=S(=O)(c1ccccc1F)C1CNC1` and `O=S(=O)(Nc1ccc2nncn2c1)c1c(F)cccc1Cl` are the same in “% Inhibition” value: -18% for the first, -18% for the second.

First: CC(C)c1nc(C(=O)Nc2[nH]c(=O)ncc2F)cs1
Second: O=C(Nc1[nH]c(=O)ncc1F)c1coc(-c2ccccc2)n1
The “% Inhibition” value of the first is higher: 83% for the first, 71% for the second.

Compared with `O=C(c1coc(-c2ccccc2)n1)N1CCc2cc(Br)ccc21`, `Cc1nc(C(=O)Nc2[nH]c(=O)ncc2F)c(-c2ccccc2)o1` is higher in “% Inhibition” value: 1% for the first, 70% for the second.

First: CC(C)c1nc(C(=O)Nc2ccccc2CN2CCNC2=O)cs1
Second: Cc1c(Br)c(C)n(NC(=O)c2cnn(Cc3ccccc3)c2)c(=O)c1C#N
The “% Inhibition” value of the first is higher: 5% for the first, -15% for the second.

First: Cc1nc2ccc(Cl)cc2c(-c2ccccc2)c1C1=NN(S(C)(=O)=O)[C@H](c2ccccc2Cl)C1
Second: COc1cccc(S(=O)(=O)N2CCCN(Cc3ccncc3)[C@H](c3ccccc3)CC(=O)NCC2)c1
The “% Inhibition” value of the first is lower: -14% for the first, 86% for the second.

Compared with `Cn1cc(-c2csc(NC(=O)c3ccc4[nH]cnc4c3)n2)cn1`, `Cc1n[nH]c2ncc(NC(=O)c3ccc(CCC(F)(F)F)cc3)cc12` is higher in “% Inhibition” value: 7% for the first, 17% for the second.

First: CCN1C(=O)CN(C(=O)c2cccc(C)c2)CC12CCOCC2
Second: Cc1ccc(F)cc1NC(=O)N1CCC12CCC2
The “% Inhibition” value of the first is lower: 9% for the first, 11% for the second.

First: Cc1cc(C)cc(CN2CCCN(c3ccc(C)cc3NC(=O)Cc3ccc(F)cc3)C2=O)c1
Second: COc1cccc(S(=O)(=O)N2CCC(OCCOc3ccccc3)CC2)c1
The “% Inhibition” value of the first is higher: 13% for the first, 7% for the second.

Going from `CC(C)CCO[C@@H](C)C(=O)NC1CCN(CC(=O)NC(C)C)CC1` to `O=C1C2C3C=CC(C3=C3CCCCC3)C2C(=O)N1c1cccc(Cl)c1` (centres undefined), the “% Inhibition” value rises from 5% to 15%.
